# Data taken from PubChem BioAssay (NCATS).
# Unmarked numbers belong to inactive results. Inconclusive results are not listed. Active and inactive are the calls of the source. Calls come from the whole dose curve; as a rule, active = well fitted curve in the direction sought with a large enough effect; inconclusive = small, poorly fitted or top-dose-only effect, or another doubt; inactive = no such curve, though single readings can be large; an effect the other way counts as inactive or inconclusive.
# Target: Cytochrome P450 2C19 (Homo sapiens) (UniProt P33261)
# Sequence (P33261 whole entry, looked up): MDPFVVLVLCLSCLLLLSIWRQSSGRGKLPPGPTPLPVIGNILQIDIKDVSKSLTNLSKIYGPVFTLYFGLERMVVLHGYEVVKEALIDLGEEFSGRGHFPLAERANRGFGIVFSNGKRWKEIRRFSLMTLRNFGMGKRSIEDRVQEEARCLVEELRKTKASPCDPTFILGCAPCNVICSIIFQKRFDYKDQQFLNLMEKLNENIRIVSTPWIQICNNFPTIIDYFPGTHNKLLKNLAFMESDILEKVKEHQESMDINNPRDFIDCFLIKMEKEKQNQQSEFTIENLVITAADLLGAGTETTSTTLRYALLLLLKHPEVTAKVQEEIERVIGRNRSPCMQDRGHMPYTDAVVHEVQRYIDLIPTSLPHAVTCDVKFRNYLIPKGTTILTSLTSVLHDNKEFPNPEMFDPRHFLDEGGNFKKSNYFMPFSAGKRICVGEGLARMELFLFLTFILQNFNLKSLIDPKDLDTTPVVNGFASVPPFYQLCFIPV
# Test: qHTS Assay for Inhibitors and Substrates of Cytochrome P450 2C19 (AID 899); note: nearly all actives have a fitted effect of over 60% in size; note: potency is the fitted concentration of half-maximal effect; for activity, negative = inhibition: % is set by controls: 0 for no effect and ±100 for the full control effect
# Settings: recombinant CYP2C19, luciferin-H EGE luminescence; series mostly up to 57.1 µM
# How it was run: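 NADPH-dependent conversion of Luciferin-H EGE (10uM, at KM) by 5nM enzyme in 50mM KPO4, 60 min at 37C following 10 min compound preincubation. Stopped with luciferin detection buffer; luminescence read after 20 min.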
SMILES,Potency,"activity, negative = inhibition"
COc1c(-c2ccccc2)oc2c(ccc3occc32)c1=O,3980 nM (active),–
c1ccc(-c2cc3c(nc2-c2ccccc2)CCNC3)cc1,–,24.9% [at 11.4 µM]
COCOc1ccc(Br)cc1C(=O)/C=C\c1ccc2c(c1)OCO2,63.1 nM (active),–
CC1Cc2c(cnc3c2CN(C)CC3)CO1 (stereo not given),–,9.03% [at 11.4 µM]
O=c1c2ccccc2c2ccccc2c(=O)n1-c1cc2c3ccccc3ccc2c2ccccc12,158 nM (active),–
CCC1CN2CCC1CC2C(Oc1cc2ccccc2c2ccccc12)c1ccnc2ccc(O)cc12 (stereo not given),–,16.1% [at 11.4 µM]
O=[N+]([O-])c1ccc(S(=O)(=O)Cc2ccccc2)c([N+](=O)[O-])c1,2000 nM (active),–
CN1CCc2nc(CO)c(CO)cc2C1,–,81.3% [at 11.4 µM]
O=C1C=CC(=O)c2c1ccc1c2ccc2ccccc21,1580 nM (active),–

# Target: Alpha-galactosidase (Coffea arabica) (UniProt Q42656)
# Sequence (Q42656 whole entry, looked up): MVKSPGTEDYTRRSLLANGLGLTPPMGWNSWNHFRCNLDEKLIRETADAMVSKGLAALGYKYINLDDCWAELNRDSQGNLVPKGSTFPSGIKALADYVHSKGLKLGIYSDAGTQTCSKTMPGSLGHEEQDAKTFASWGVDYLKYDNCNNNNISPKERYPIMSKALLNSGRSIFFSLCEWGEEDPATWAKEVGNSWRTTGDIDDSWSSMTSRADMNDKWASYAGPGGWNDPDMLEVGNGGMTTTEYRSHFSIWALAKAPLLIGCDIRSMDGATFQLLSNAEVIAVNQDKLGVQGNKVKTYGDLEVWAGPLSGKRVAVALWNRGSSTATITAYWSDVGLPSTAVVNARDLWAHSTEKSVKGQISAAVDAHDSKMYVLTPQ
# Test: Counterscreen for Glucocerebrosidase Inhibitors: qHTS Assay for Coffee Bean alpha-Galactosidase at pH 4.5 (AID 957);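 note: plate controls were enzyme alone for no effect and no enzyme for full effect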
# Settings: purified coffee bean alpha-galactosidase, fluorogenic substrate; series mostly up to 76.9 µM
# How it was run: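 Coffee bean alpha-galactosidase 2 nM, substrate 4-MU-alpha-Gal 80 uM, pH 4.5 citrate/Tween-20, 20 min RT. Cpd titration 0.7 nM–77 uM. Stop pH 10, fluorescence 365/440 nm; Hill-equation AC50.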
row,SMILES,outcome
1,C[C@@]12C=CC(=O)C=C1CC[C@@H]1C2=CC[C@]2(C)[C@@H]1CC[C@H]2C(=O)CN1CCN(c2cc(N3CCCC3)nc(N3CCCC3)n2)CC1,inactive
2,CCCCCCCCCC[Si](C)(C)CCC(=O)N[C@@H](Cc1ccc(C)cc1)c1ccccc1,inactive
3,Nc1nc(N)c2nc(CNc3ccc(C(=O)N[C@H](CCC(=O)O)C(=O)O)cc3)cnc2n1,inactive

# Target: Alpha-galactosidase (Coffea arabica) (UniProt Q42656)
# Test: Counterscreen for Glucocerebrosidase Inhibitors: qHTS Assay for Coffee Bean alpha-Galactosidase at pH 5.9 (AID 998);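 note: plate controls were uninhibited enzyme for no effect and no-enzyme basal signal for full effect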
# Settings: coffee bean alpha-galactosidase enzyme assay; series mostly up to 76.9 µM
# How it was run: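 Green coffee bean enzyme (2 nM final) was incubated with compounds (0.7 nM–77 uM) and 4-methylumbelliferyl alpha-D-galactopyranoside (80 uM) in citrate buffer pH 5.9, 20 min at room temperature. High-pH stop; fluorescence 365/440 nm; AC50 from Hill fits.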
row,SMILES,outcome
1,C[C@@]12C=CC(=O)C=C1CC[C@@H]1C2=CC[C@]2(C)[C@@H]1CC[C@H]2C(=O)CN1CCN(c2cc(N3CCCC3)nc(N3CCCC3)n2)CC1,inactive
2,CCCCCCCCCC[Si](C)(C)CCC(=O)N[C@@H](Cc1ccc(C)cc1)c1ccccc1,inactive
3,Nc1nc(N)c2nc(CNc3ccc(C(=O)N[C@H](CCC(=O)O)C(=O)O)cc3)cnc2n1,inactive
